D1 ag – activates the human D1 dopamine receptor | HEK293 T-REx D1 cells, calcium flux, agonist mode | P21728 | 1% of 360,000 active | activation, % at 2 µM | AID 504660
Target sequence (P21728 whole entry, looked up): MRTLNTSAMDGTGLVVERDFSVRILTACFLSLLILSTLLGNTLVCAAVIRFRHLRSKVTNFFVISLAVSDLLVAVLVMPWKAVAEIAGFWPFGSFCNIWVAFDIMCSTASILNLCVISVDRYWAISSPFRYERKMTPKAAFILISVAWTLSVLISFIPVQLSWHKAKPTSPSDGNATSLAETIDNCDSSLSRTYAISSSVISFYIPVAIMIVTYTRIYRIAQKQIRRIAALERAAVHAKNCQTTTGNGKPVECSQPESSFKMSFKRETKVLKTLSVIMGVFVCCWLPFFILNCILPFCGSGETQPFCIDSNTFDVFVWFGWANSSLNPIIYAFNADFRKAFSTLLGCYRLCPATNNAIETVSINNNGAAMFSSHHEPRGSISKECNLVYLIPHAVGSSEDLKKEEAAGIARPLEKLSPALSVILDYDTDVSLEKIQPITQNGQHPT
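Agonism was scored from calcium flux recorded over 180 s (1 read/s) after pintool compound addition, following a 10-cycle baseline. Cells were inducible force-coupled HEK293 TREx D1, plated overnight at 30 C and loaded with no-wash calcium dye.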
TRHR enhancer – allosterically enhances the human TRH receptor; enhancement, % at 2 µM; P34981; 0.66% of 360,000 active; AID 493056; TRHR cells, fluo-8 calcium fluorescence, EC20 TRH enhancement; in the data active = enhancement above about 30%
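TRHR-expressing cells loaded with fluo-8 calcium dye were read kinetically (ex 480/em 530) during compound addition, then stimulated with an EC20 of TRH (10 nM final). Enhancement of the Gq-mediated intracellular calcium response was scored.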
D1 antag – blocks dopamine activation of the human D1 receptor; activity change, negative = inhibition, % at 10 µM; 3.2% of 360,000 active; P21728; HEK293 TREx D1 cells, calcium flux, dopamine EC80; hits give low values; in the data active = activity change below about -30%
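Compound effects on dopamine-evoked calcium signalling were measured in tetracycline-induced HEK293 Trex D1 cells. Dopamine at EC80 followed a 180 s compound pre-read, and fluorescence was tracked kinetically for 180 s more.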
D1 potentiator – human D1 dopamine receptor positive modulation; AID 504651; potentiation, % at 10 µM; 0.036% of 360,000 active; HEK293 TREx D1 cells, calcium flux, dopamine EC20 potentiation; in the data active = potentiation above about 30%
TRHR ag – TRH receptor (human) agonism | P34981 | TRHR cells, calcium flux fluo-8, FDSS agonist mode | activation, % at 2 µM | 0.18% of 360,000 active
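TRHR-expressing cells, plated overnight in medium with 10% serum, were loaded with fluo-8 calcium dye at room temperature. After a 10 s baseline, library compound was pin-added and calcium release was recorded kinetically (ex 480/em 530) as agonist response.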
Each line names hits and unclear results; the compound was inactive in the other large screens; ! = not active in a repeat. Rows were chosen to be rich in hits. Some 4.6% of all compounds tested hit in one or more screens of this group. Cut-off read from the data, not from the text of the source, unless noted: active = activation above about 30%; inactive = the rest.

COC(=O)c1ccc(N(CC(=O)NC2CCCC2)C(=O)CNC(=O)c2cccs2)cc1	D1 potentiator 30.1
COc1ccc(-c2noc(N(c3ccc(F)c(Cl)c3)c3nc(-c4ccc(OC)c(OC)c4)no3)n2)cc1OC	none
O=c1oc2ccc(F)cc2cc1-c1nc(-c2cccs2)no1	none
CCN1CCN(C(=O)c2cc3cc([N+](=O)[O-])ccc3oc2=O)CC1	D1 antag -36
CCC(C)NC(=O)Cn1c(=O)n(-c2ccc(Cl)c(Cl)c2)c(=O)c2c(C)c(C(=O)N(CC)CC)sc21 (configuration not stated)	none
O=S(=O)(c1ccc(S(=O)(=O)N2CCC3(CC2)OCCO3)cc1)N1CCCC1	none
O=C(NCCO)C(=O)c1c(-c2ccccc2)cc2ccccn12	D1 antag -31
Cc1ccc(C(=O)Cn2cnc3ccccc3c2=O)cc1C	D1 ag 43.3
COc1ccccc1CCNC(=O)C(=O)NCC(c1ccco1)S(=O)(=O)c1ccc(F)cc1 (configuration not stated)	none (no result: D1 antag)
Cc1ccc(Nc2cc(C)c(C#N)c3nc4ccccc4n23)c(C)c1	D1 antag -37.9
Cc1cccn2c(=O)c(C(=O)NC(C)c3ccccc3)c(O)nc12 (configuration not stated)	none
Cc1csc2nc(COC(=O)c3ccc(NC(=O)C(C)C)cc3)cc(=O)n12	none
CCc1ccc(-c2csc(-c3cc4cc(Br)ccc4oc3=O)n2)cc1	none
Cc1ccc(CCNC(=O)CCN2N=C(c3ccc(C)cc3)CCC2=O)cc1	none
CN1CCN(C2=Cc3cc(Cl)ccc3Sc3cc(F)ccc32)CC1	none
CCc1cc2c(-c3ccccc3)cc(=O)oc2c(CN2CCOCC2)c1O	D1 ag 55
O=C(Nc1ccncc1)c1sc2ccccc2c1Cl	D1 antag -41.4
Cc1ccc(CCNc2ncnc3onc(C)c23)cc1	D1 antag -36
O=S(=O)(c1ccc(F)cc1)N1CCN(C(=S)NCc2ccccc2)CC1	D1 antag -31
C=CCc1ccccc1OCCSc1nc2ccc([N+](=O)[O-])cc2s1	none
Cc1cccn2c(=O)nc(SCC(=O)c3ccc(Cl)cc3)nc12	none
CCOC(=O)c1sc(NC(=O)c2cc3nc(-c4ccccc4)cc(C(F)(F)F)n3n2)c(C(=O)OCC)c1C	none
Cc1ccc(CSC2=Nc3ccccc3C3=NC(CC(=O)NCc4ccc5c(c4)OCO5)C(=O)N23)cc1 (configuration not stated)	D1 antag -61
CCOc1ccc(NC(=O)CC2C(=O)N(c3ccc(Cl)cc3)C(=O)N2Cc2cccs2)cc1 (configuration not stated)	D1 antag -74
Cc1ccccc1N(C)C(=O)c1noc2c1COc1ccccc1-2	none
CC1C/C(=C/c2cccn2C)C(=O)/C(=C/c2cccn2C)C1 (configuration not stated)	D1 ag 197.9, TRHR enhancer 35.1, TRHR ag 82.1
CC(Oc1ccccc1)C(=O)N=Nc1c(O)[nH]c2ccc(Br)cc12 (configuration not stated)	D1 antag -36
CCOc1cc2[nH]c(=O)n(CCC(=O)N3CCN(c4cccc(Cl)c4)CC3)c(=O)c2cc1OCC	none
CCOC(=O)C1(Cc2cccc(Cl)c2)CCCN(C(=O)c2cnn(CC)c2)C1 (configuration not stated)	D1 antag -38
Cc1cc(C)n(-c2nc3ccccc3nc2Nc2cccc(C(F)(F)F)c2)n1	none
CCCc1cc(C(=O)NCc2ccco2)no1	D1 antag -34.9
CN(C)c1ccc(-c2nc3ccccn3c2Nc2ccc3c(c2)OCCO3)cc1	none
N#Cc1nc(Nc2cc(F)cc(F)c2)c2ncn(CC(F)F)c2n1	none
CCOc1ccccc1N(CC)C(=O)c1cc2c(=O)[nH]c3ccc(C)cc3c2s1	none
COc1ccc(C(=O)N/N=C(/C)c2cccc(NC(=O)c3ccccc3F)c2)cc1	none
COc1ccc(N2CCN(C(=O)COC(=O)CCOc3ccc(C)cc3)CC2)cc1	D1 antag -31
CCS(=O)(=O)N1CCN(c2ccc([N+](=O)[O-])c(NC(C)c3ccccc3)c2)CC1 (configuration not stated)	none
CCOc1ccc(Nc2sc(C(=O)c3ccc4c(c3)OCO4)c(N)c2S(=O)(=O)c2ccc(C)cc2)cc1	D1 ag 37
COc1ccccc1N1CCN(S(=O)(=O)c2c(C)sc3ncn(CC(=O)Nc4ccc(C(C)C)cc4)c(=O)c23)CC1	none
CCCN(CCC)CCCNC(=O)C1CCCN(S(=O)(=O)c2cccc3nsnc23)C1 (configuration not stated)	none
COc1cc(NC(=O)c2cc(-c3cccc(OC)c3)n[nH]2)cc(OC)c1	none
CN1/C(=C\P(=O)(N(C)C)N(C)C)C(C)(C)c2ccccc21	D1 antag -37
Cc1ccc(NC(=O)CCCn2c(=O)c3cccn3c3ccccc32)c(Cl)c1	none
COc1ccc(-n2nc3c(N4CCC(C(=O)NCc5ccccc5C)CC4)nnc(C)c3c2C)cc1	D1 ag 76!
CCOCc1c(C(=O)N2CCN(CCOc3ccc(Cl)cc3)CC2)oc2ccccc12	none
O=C(CCC(=O)c1cccs1)OCc1nnc(-c2ccccc2)o1	D1 antag -39.0
COc1ccc(NS(=O)(=O)c2cc(Br)cc3c2N(C(=O)C2CC2)CC3)cc1OC	TRHR enhancer 49
O=C(NCc1ccccc1Br)c1cccc2c1C(=O)c1ccc(N3CCOCC3)cc1S2(=O)=O	D1 ag 36.8
CC[C@@H](C(=O)[C@@H](C)[C@@H](O)[C@H](C)CCc1ccc(C)c(O)c1C(=O)O)[C@H]1O[C@](CC)([C@H]2CC[C@](O)(CC)[C@H](C)O2)C[C@@H]1C	D1 ag 207, TRHR enhancer 40, D1 antag -64, TRHR ag 100
Cc1cccc(CNC(=O)c2ccc3nc(Cc4ccccc4)oc3c2)c1	D1 ag 31, D1 antag -31
O=c1ccc2cc(S(=O)(=O)N3CCN(c4ccccc4F)CC3)ccc2[nH]1	D1 antag -34.4
COC(=O)Cn1c(=O)n(CCc2ccccc2)c(=O)c2c3c(sc21)CCCC3	none
COc1cccc(CCNC(=O)C2CCC(=O)N(Cc3cccc(OC)c3)C2)c1 (configuration not stated)	D1 antag -52
CCC1CN(C(=O)N2CCC(C(=O)NCc3ccc(OC)cc3OC)CC2)c2cc(C)ccc2O1 (configuration not stated)	none
O=S(=O)(Nc1ccc(Cl)cc1)c1ccc(NS(=O)(=O)c2ccc3c(c2)OCCO3)cc1	D1 ag 61
COC(=O)c1cc(S(=O)(=O)N2CCCC2=O)c(Cl)cc1Cl	none

Screening results from PubChem BioAssay.
